Our source for the cytotoxicity call values is the antibiotic and cytotoxicity screens of Wong et al. (2023).

The structures appear in SMILES notation. Hit rate of the full screen: of about 39,000 compounds, about 3,300 (8.5%) were called active. The entries come from a sample that favours actives as a whole.

This experiment has as its system HepG2. Briefly: cytotoxicity call (relative viability < 0.9). The note with it: 10 µM.
As for `C[C@H]1CN([C@@H](C)CO)C(=O)Cc2cc(NS(=O)(=O)c3ccc(F)cc3)ccc2O[C@H]1CN(C)C(=O)Nc1cccc2ccccc12`, the cytotoxicity call was “inactive”.

On to `C[C@H](CO)N1C[C@H](C)[C@H](CN(C)S(=O)(=O)c2ccc(Cl)cc2)OCCCC[C@H](C)Oc2ccc(NC(=O)c3ccccc3)cc2C1=O`, for which the cytotoxicity call is “inactive”. Then `C[C@@H]1CN([C@H](C)CO)C(=O)c2cccc(NC(=O)Nc3ccc(C(F)(F)F)cc3)c2O[C@H]1CN(C)Cc1ccc(C(F)(F)F)cc1`, with “active”.

As to `CCOC(=O)Cc1csc(/C(=N/O)C(N)=O)n1`, the cytotoxicity call was “inactive”.

Turning to `CCc1nc2ccc(C(=O)Nc3cc(-c4ccccc4)ccc3OC)cn2c1N(C)C(=O)c1cccc(OC)c1`, the cytotoxicity call was “inactive”. Then `C=C(NC(=O)C(=C)NC(=O)c1csc(C2=N[C@@H]3c4csc(n4)[C@@H]4NC(=O)c5csc(n5)[C@H](C(C)(O)[C@@H](C)O)NC(=O)[C@H]5CSC(=N5)/C(=C/C)NC(=O)[C@H]([C@@H](C)O)NC(=O)c5csc(n5)[C@]3(CC2)NC(=O)[C@@H](C)NC(=O)C(=C)NC(=O)[C@@H](C)NC(=O)[C@@H]([C@H](C)CC)N[C@H]2C=Cc3c([C@@H](C)O)cc(nc3[C@@H]2O)C(=O)O[C@H]4C)n1)C(N)=O` (some centres not stated), with “inactive”. In the case of `Cn1cncc1[C@@](N)(c1ccc(Cl)cc1)c1ccc2c(c1)c(-c1cccc(Cl)c1)cc(=O)n2C` it was “active”. In the case of `O=C(C[C@@H]1C[C@@H]2c3cc(NS(=O)(=O)c4ccc(F)cc4)ccc3O[C@@H]2[C@H](CO)O1)NCc1ccncc1` it was “inactive”. For the compound `C[C@H]1CN([C@@H](C)CO)C(=O)c2cc(C#Cc3ccccc3F)cnc2O[C@@H]1CN(C)C(=O)c1ccc2c(c1)OCO2`, the cytotoxicity call is “inactive”. In the case of `C[C@@H]1CCCCO[C@@H](CN(C)CC2CC2)[C@H](C)CN([C@@H](C)CO)C(=O)c2cc(NC(=O)Nc3ccc(F)cc3)ccc2O1` it was “inactive”; in that of `COc1ccc(CN(C)C[C@@H]2OCCCC[C@H](C)Oc3ccc(NC(=O)Nc4ccc(F)cc4)cc3C(=O)N([C@H](C)CO)C[C@@H]2C)cc1`, “active”. Then `CNC(=O)C[C@H]1CC[C@H]2[C@@H](COC[C@H](O)CN2C(=O)Nc2ccc3c(c2)OCO3)O1`, with “inactive”. Then `C[C@@H]1CCCCO[C@@H](CN(C)S(=O)(=O)c2ccc(F)cc2)[C@@H](C)CN([C@@H](C)CO)C(=O)c2cc(NC(=O)c3ccccc3)ccc2O1`, with “inactive”. As for `C[C@@H]1CCCCO[C@H](CN(C)CC2CC2)[C@H](C)CN([C@@H](C)CO)C(=O)c2cc(NS(=O)(=O)c3cn(C)cn3)ccc2O1`, the cytotoxicity call is “inactive”. Then `C[C@@H]1CN([C@@H](C)CO)C(=O)c2cc(C#CCN(C)C)cnc2O[C@H]1CN(C)Cc1ccc(C(=O)O)cc1`, with “inactive”.

Regarding `C[C@@H]1CCCCO[C@@H](CN(C)Cc2ccccc2)[C@H](C)CN([C@@H](C)CO)C(=O)c2cc(NS(=O)(=O)c3ccc(Cl)cc3)ccc2O1`, the cytotoxicity call was “inactive”. With `Cc1noc(C)c1NC(=O)Nc1ccc2c(c1)C(=O)N([C@@H](C)CO)C[C@H](C)[C@@H](CN(C)S(=O)(=O)c1ccc(Cl)cc1)OCCCC[C@H](C)O2`, the cytotoxicity call was “inactive”.

As for `C[C@@H]1CN([C@H](C)CO)C(=O)c2c(c3ccccc3n2C)-c2ccccc2CO[C@@H]1CN(C)Cc1cccc2c1OCCCO2`, the cytotoxicity call is “inactive”. In the case of `Cc1ccc(S(=O)(=O)N(C)C[C@H]2Oc3c(NS(=O)(=O)c4ccc(F)cc4)cccc3C(=O)N([C@H](C)CO)C[C@@H]2C)cc1` it was “inactive”; in that of `COc1ccc(NC(=O)N(C)C[C@@H]2OCCCC[C@@H](C)Oc3ccc(NC(=O)CCC(F)(F)F)cc3C(=O)N([C@H](C)CO)C[C@@H]2C)cc1`, “inactive”. Consider `COc1ccc(S(=O)(=O)N(C)C[C@H]2OCCCC[C@@H](C)Oc3ccc(NC(=O)Nc4ccc(C(F)(F)F)cc4)cc3C(=O)N([C@H](C)CO)C[C@@H]2C)cc1`, for which the cytotoxicity call was “inactive”.

Turning to `C[C@@H]1CCCCO[C@@H](CN(C)S(=O)(=O)c2cccs2)[C@H](C)CN([C@@H](C)CO)C(=O)c2cc(NC(=O)C3CCCCC3)ccc2O1`, the cytotoxicity call was “inactive”. Consider `O=C(C[C@H]1C[C@H]2c3cc(NS(=O)(=O)c4ccc(F)cc4)ccc3O[C@H]2[C@@H](CO)O1)NCCN1CCCCC1`, for which the cytotoxicity call is “inactive”. In the case of `C[C@H](CO)N1C[C@H](C)[C@H](CN(C)S(C)(=O)=O)Oc2c(NS(=O)(=O)c3cn(C)cn3)cccc2C1=O` it was “active”; in that of `COc1ccc(NC(=O)N(C)C[C@H]2OCCCC[C@@H](C)Oc3ccc(NS(=O)(=O)c4ccc(C)cc4)cc3C(=O)N([C@@H](C)CO)C[C@@H]2C)cc1`, “inactive”. With `Cc1ccc(S(=O)(=O)Nc2ccc3c(c2)C(=O)N([C@H](C)CO)C[C@@H](C)[C@H](CN(C)C(=O)NC2CCCCC2)OCCCC[C@H](C)O3)cc1`, the cytotoxicity call is “inactive”. Then `C[C@@H]1CCCCO[C@H](CN(C)CC2CCCCC2)[C@@H](C)CN([C@H](C)CO)C(=O)c2cc(NC(=O)Nc3cccc4ccccc34)ccc2O1`, with “active”. Then `COc1ccc(S(=O)(=O)Nc2ccc3c(c2)CC(=O)N([C@@H](C)CO)C[C@@H](C)[C@@H](CN(C)Cc2ccc(C(=O)O)cc2)O3)cc1`, with “inactive”; and `Cc1noc(C)c1NC(=O)Nc1ccc2c(c1)C(=O)N([C@@H](C)CO)C[C@H](C)[C@@H](CN(C)Cc1ccc3c(c1)OCO3)OCCCC[C@H](C)O2`, with “inactive”. Then `C[C@H](CO)N1C[C@H](C)[C@H](CN(C)S(=O)(=O)c2ccccc2)Oc2cc(C#Cc3ccncc3)ccc2S1(=O)=O`, with “active”; and `C[C@@H]1CN([C@@H](C)CO)C(=O)c2cc(NC(=O)C3CC3)ccc2O[C@@H]1CN(C)Cc1ccc(C(=O)O)cc1`, with “inactive”; and `C[C@H]1CN([C@@H](C)CO)C(=O)c2cccc(NC(=O)c3ccncc3)c2O[C@@H]1CN(C)Cc1ccc(Oc2ccccc2)cc1`, with “inactive”.

As for `C[C@@H]1CCCCO[C@@H](CN(C)S(=O)(=O)c2ccc(F)cc2)[C@H](C)CN([C@@H](C)CO)C(=O)c2cc(NC(=O)C3CCCCC3)ccc2O1`, the cytotoxicity call is “inactive”. Then `Cc1cc(C(=O)Nc2cccc3c2O[C@@H](CN(C)C(=O)Nc2c(C)noc2C)[C@@H](C)CN([C@@H](C)CO)C3=O)n(C)n1`, with “inactive”.

In the case of `C[C@@H]1CN([C@@H](C)CO)C(=O)c2cc(NS(=O)(=O)c3ccc(F)cc3)ccc2O[C@H]1CN(C)Cc1ccc(Cl)c(Cl)c1`, the cytotoxicity call was “inactive”.

As to `CC(C)NC(=O)N(C)C[C@H]1OCCCC[C@@H](C)Oc2ccc(NS(C)(=O)=O)cc2C(=O)N([C@@H](C)CO)C[C@H]1C`, the cytotoxicity call is “inactive”.

On to `CC(C)c1c(O)ccc2c1CCC1C(C)(C=O)CCCC21C` (configuration not stated), for which the cytotoxicity call is “inactive”. Then `Cc1noc(C)c1S(=O)(=O)Nc1ccc2c(c1)CC(=O)N([C@H](C)CO)C[C@@H](C)[C@@H](CN(C)S(C)(=O)=O)O2`, with “inactive”.

In the case of `C[C@@H]1CN([C@@H](C)CO)C(=O)Cc2cc(NC(=O)CCCCCC(=O)Nc3ccccc3N)ccc2O[C@@H]1CN(C)CC1CCCCC1`, the cytotoxicity call was “active”. In the case of `COc1ccc(NC(=O)N(C)C[C@H]2Oc3c(NC(=O)c4ccc(-c5nccs5)cc4)cccc3C(=O)N([C@H](C)CO)C[C@H]2C)cc1` it was “inactive”; in that of `C/C=C/c1cccc(-c2nc(C(=O)NCc3ccc(OC)cc3)cc3c2[C@@H](CCO)N([S@](=O)C(C)(C)C)C3)c1`, “inactive”. In the case of `COCC#Cc1ccc([C@H]2[C@H](CO)N3C(=O)CN(C(=O)c4ccncc4)C[C@@H]23)cc1` it was “inactive”; in that of `C[C@H]1CN([C@@H](C)CO)C(=O)c2cccc(NC(=O)CCCCCC(=O)Nc3ccccc3N)c2O[C@H]1CN(C)C(=O)Nc1ccccc1`, “inactive”. In the case of `CCOC(=O)CCCCCC(=O)Nc1ccc2c(c1)C(=O)N([C@H](C)CO)C[C@@H](C)[C@@H](CN(C)S(=O)(=O)c1ccc(Cl)cc1)OCCCC[C@H](C)O2`, the cytotoxicity call was “inactive”. Turning to `CCCC#Cc1ccc2c(c1)O[C@@H](CN(C)S(=O)(=O)c1cccc(OC)c1)[C@@H](C)CN([C@H](C)CO)S2(=O)=O`, the cytotoxicity call is “inactive”. In the case of `C[C@H]1CN([C@@H](C)CO)C(=O)c2cc(NC(=O)Nc3ccc(C(F)(F)F)cc3)ccc2O[C@H]1CN(C)Cc1ccc(Cl)c(Cl)c1` it was “active”; in that of `CN1C(=O)c2cc(NC(=O)Nc3ccccc3F)ccc2OC[C@H]2O[C@H](CC(=O)NCc3ccc(-c4ccccc4)cc3)CC[C@H]21`, “inactive”; in that of `C[C@@H]1CCCCO[C@@H](CN(C)Cc2ccc(Cl)c(Cl)c2)[C@H](C)CN([C@@H](C)CO)C(=O)c2cc(NS(C)(=O)=O)ccc2O1`, “inactive”.
